Nine compounds from PubChem BioAssay (Tox21) can be followed below.

The nature of assay [1]: qHTS assay to identify small molecule antagonists of the estrogen related receptor (ERR) signaling pathway from Tox21 library - cell viability counter screen (AID 1224834). Note: nearly all actives have a fitted effect of over 30% in size. Note: potency is the fitted concentration of half-maximal effect. In a few lines: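 In this quantitative HTS format, ERR cells receive compounds in DMSO and are incubated for 17.5 h at 37 C. Live-cell protease activity is then detected with CellTiter-Fluor.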
For assay [2], the target named is Luciferin 4-monooxygenase (Photinus pyralis) (UniProt P08659). The assay can be described thus: qHTS assay to identify small molecule inhibitors of firefly luciferase (AID 1224835). Note: nearly all actives have a fitted effect of over 25% in size. In a few lines: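 Inhibition of purified Photinus luciferase is measured by luminescence. Substrate levels (D-luciferin, ATP) sit at their KM values. Each compound is tested in a concentration series.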
(In general: qHTS replaces the single test concentration by a dilution series.)

Assay [3] in a line: qHTS assay to identify small molecule agonists of the constitutive androstane receptor (CAR) signaling pathway - cell viability counter screen (AID 1224836). Note: nearly all actives have a fitted effect of over 45% in size. In a few lines: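 Using CellTiter-Fluor, viability of HepG2 cells harbouring hCAR and CYP2B6-2.2kb was measured following 23 h incubation with a 15-concentration compound series plus PK11195 (0.75 uM final).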
A short description of assay [4]: qHTS assay to identify small molecule antagonists of the constitutive androstane receptor (CAR) signaling pathway - cell viability counter screen (AID 1224837). Note: nearly all actives have a fitted effect of over 45% in size. Note: potency is the fitted concentration of half-maximal effect. In a few lines: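 In quantitative HTS format, compounds at 15 concentrations were applied to HepG2 cells double-transfected with hCAR and CYP2B6-2.2kb under 50 nM CITCO stimulation; live-cell protease activity was read after 23 hr via CellTiter-Fluor.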

Assay [5] can be described thus: qHTS assay to identify small molecule antagonists of the estrogen related receptor signaling pathway with the pleiotropic PPARgamma coactivator (PGC) from Tox21 10K library - cell viability counter screen (AID 1224840; active = well fitted cell-killing curve with a large enough effect in the repeat runs, not every such curve was filed as active; note: nearly all actives have a fitted effect of over 40% in size; note: potency is the fitted concentration of half-maximal effect). In a few lines: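 Viability counter screen, PGC/ERR cells: 17.5 h compound exposure at 37 C, CellTiter-Fluor fluorescence endpoint.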
Assay [6] can be described thus: qHTS assay to identify small molecule agonists of the hypoxia (HIF-1) signaling pathway - cell viability counter screen (AID 1224844; calls by dose curve; note: nearly all actives have a fitted effect of over 50% in size; note: potency is the fitted concentration of half-maximal effect). In a few lines: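 Same wells as the HIF-1 reporter screen; ME-180 cells carrying HRE-bla, 17 hr treatment at 37C; CellTiter-Glo luminescence read after 30 min at room temperature.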
Assay [7] can be described thus: qHTS assay to identify small molecule agonists of H2AX (AID 1224845; active = well fitted activation curve with a large enough effect in the signal ratio in the repeat runs, not every such curve was filed as active; the % refers to the signal ratio). In a few lines: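 Phospho-H2AX Ser139 measured by HTRF (ex 320 nm; em 665 and 620 nm) after 24 hr antibody incubation. Compounds, 15 concentrations, 0.76% DMSO, were applied to CHO-K1 cells for 3hr at 37C before lysis.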
Assay [8] can be described thus: qHTS assay to identify small molecule agonists of the hypoxia (HIF-1) signaling pathway (AID 1224846; active = well fitted activation curve with a large enough effect in the signal ratio in the repeat runs, not every such curve was filed as active; the % refers to the signal ratio). In a few lines: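 In ME-180 cells bearing an HRE-bla construct, 17 h treatment with DMSO-dissolved compounds at 37C was followed by CCF4-AM loading to quantify reporter induction.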
Assay [9] is described as follows: qHTS assay to identify small molecule agonists of H2AX - cell viability counter screen (AID 1224847; calls by dose curve; note: nearly all actives have a fitted effect of over 30% in size; note: potency is the fitted concentration of half-maximal effect). In a few lines:
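Quantitative HTS viability measurement: CHO-K1 wild-type cells in serum (10% FBS) medium, short 3 hr drug exposure at 37C with 0.76% DMSO, CellTiter-Glo luminescent detection.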

The nature of assay [10]: qHTS RealTime-Glo MT Cell Viability Assay in HepG2 cells - 24 hour (AID 1224867). Note: nearly all actives have a fitted effect of over 50% in size. Note: potency is the fitted concentration of half-maximal effect. In a few lines:
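HepG2 cells (600/well) were dispensed with RealTime-Glo reagents, incubated 5 h at 37 °C, then treated with compounds in DMSO for up to 40 h. Nonlytic NanoLuc luminescence reflecting viable cells was read at each stated time point.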

Assay [11] in a line: qHTS RealTime-Glo MT Cell Viability Assay in HEK293 cells - 32 hour (AID 1224868). Note: nearly all actives have a fitted effect of over 50% in size. Note: potency is the fitted concentration of half-maximal effect. In a few lines: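 HEK293 cells seeded with NanoLuc/prosubstrate reagent, rested 5 h at 37 C, then dosed and kept at 37 C up to 40 h. Nonlytic real-time luminescence from viable cells read at 0, 8, 16, 24, 32 and 40 h.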
Assay [12] is described as follows: A CellTox Green Cytotoxicity Assay to monitor cytotoxicity in HEK293 cells - 0 hour (AID 1224869). Note: nearly all actives have a fitted effect of over 50% in size. In a few lines:
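Homogeneous no-lysis format: HEK293 cell suspension mixed with CellTox Green reagent, seeded, incubated 5 h at 37 C/5% CO2, then dosed by pintool with compound in DMSO.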

A short description of assay [13]: qHTS RealTime-Glo MT Cell Viability Assay in HepG2 cells - 40 hour (AID 1224870). Note: nearly all actives have a fitted effect of over 50% in size. In a few lines:
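Real-time viability: cells seeded at 600 per well together with NanoLuc and cell-permeant prosubstrate, compounds added after 5 h incubation. Luminescence tracked at 0, 8, 16, 24, 32 and 40 h of exposure.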

In assay [14] the target is Nuclear receptor subfamily 1 group I member 3 (Homo sapiens) (UniProt Q14994). The assay can be described thus: qHTS assay to identify small molecule antagonists of the constitutive androstane receptor (CAR) signaling pathway (AID 1224838). Note: nearly all actives have a fitted effect of over 40% in size. Note: potency is the fitted concentration of half-maximal effect. In a few lines:
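CITCO-stimulated (50 nM final) HepG2 cells stably transfected with hCAR and CYP2B6-2.2kb luciferase were exposed to compounds at 15 concentrations for 24 h at 37 C/5% CO2. A luciferase reagent was added and luminescence recorded after 30 min.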

For assay [15] the target is unchanged. Description: qHTS assay to identify small molecule agonists of the constitutive androstane receptor (CAR) signaling pathway (AID 1224839).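 Note: HepG2 cells stably carrying human CAR and a CYP2B6 luciferase reporter; nearly all actives have a fitted effect of over 15% in size.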 In a few lines:
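Double-stable HepG2 cells (hCAR, CYP2B6-2.2kb) seeded 4 h before compound addition. Exposure 24 h with 0.75 uM PK11195 final. Luciferase detected by ONE-Glo.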

Assay [16] deals with Thyrotropin receptor (Homo sapiens) (UniProt P16473). The assay can be described thus: qHTS assay to identify small molecule agonists of the thyroid stimulating hormone receptor (TSHR) signaling pathway (AID 1224843; calls by dose curve; note: nearly all actives have a fitted effect of over 45% in size). In a few lines: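 Agonist activity read as cAMP rise via d2/cryptate HTRF competition, 1 h room-temperature detection, in HEK293 cells expressing TSHR. Fifteen-point titrations, each run in triplicate, with a 30 min room-temperature incubation beforehand.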

The nature of assay [17]: qHTS assay to identify small molecule antagonists of the estrogen related receptor signaling pathway with the pleiotropic PPARgamma coactivator (PGC) from Tox21 10K library (AID 1224841; call rule not given here; note: potency is the fitted concentration of half-maximal effect). In a few lines: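 In the PGC/ERR line, DMSO solutions of test chemicals are pin-delivered to 2,000 cells/well six hours after dispensing. Following eighteen hours' incubation, One-Glo reagent is added and luminescence recorded.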

Assay [18] is described as follows: qHTS assay to identify small molecule agonists of the estrogen related receptor signaling pathway with the pleiotropic PPARgamma coactivator (PGC) from Tox21 10K library (AID 1224842). Note: nearly all actives have a fitted effect of over 15% in size. In a few lines:
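Luminescence from One-Glo (30 min, room temperature) measured after PGC/ERR cells had 18 h at 37 C with pinned compound (23 nL in DMSO). Cells had been seeded at 2,000 per well and pre-incubated 6 h.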

A short description of assay [19]: qHTS assay to identify small molecule antagonists of the estrogen related receptor (ERR) signaling pathway from Tox21 library (AID 1224848). Note: nearly all actives have a fitted effect of over 50% in size. Note: potency is the fitted concentration of half-maximal effect. In a few lines:
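Luciferase luminescence (ONE-Glo, 30 min room temperature) was the read-out. Cells of the NTP-supplied ERR line, 2,000 per well, were given 6 h at 37 C before compound addition in DMSO and 18 h exposure at 37 C.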

Assay [20] in a line: qHTS assay to identify small molecule agonists of the estrogen related receptor (ERR) signaling pathway from Tox21 library (AID 1224849; calls by dose curve; note: nearly all actives have a fitted effect of over 15% in size). Conditions: ERR reporter cell line, ONE-Glo luciferase, 18 h; at 92.4 µM (top of the series) unless noted. In a few lines: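 Reporter cells (ERR, NTP source) treated with Tox21 10K compounds 18 h, 37 C. Readout: ONE-Glo luminescence, 30 min RT.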

Unmarked numbers belong to inactive results. Records with an inconclusive call do not appear. The source made the active and inactive calls. Unless noted, calls come from the whole dose curve; as a rule, active = well fitted curve in the direction sought with a large enough effect in the repeat runs; inconclusive = weak or mixed curves; inactive = no such curve, though single readings can be large; an effect the other way counts as inactive or inconclusive.
% is set by controls: 0 for no effect and ±100 for the full control effect.

Chain of Luciferin 4-monooxygenase (Photinus pyralis) (P08659 whole entry, looked up): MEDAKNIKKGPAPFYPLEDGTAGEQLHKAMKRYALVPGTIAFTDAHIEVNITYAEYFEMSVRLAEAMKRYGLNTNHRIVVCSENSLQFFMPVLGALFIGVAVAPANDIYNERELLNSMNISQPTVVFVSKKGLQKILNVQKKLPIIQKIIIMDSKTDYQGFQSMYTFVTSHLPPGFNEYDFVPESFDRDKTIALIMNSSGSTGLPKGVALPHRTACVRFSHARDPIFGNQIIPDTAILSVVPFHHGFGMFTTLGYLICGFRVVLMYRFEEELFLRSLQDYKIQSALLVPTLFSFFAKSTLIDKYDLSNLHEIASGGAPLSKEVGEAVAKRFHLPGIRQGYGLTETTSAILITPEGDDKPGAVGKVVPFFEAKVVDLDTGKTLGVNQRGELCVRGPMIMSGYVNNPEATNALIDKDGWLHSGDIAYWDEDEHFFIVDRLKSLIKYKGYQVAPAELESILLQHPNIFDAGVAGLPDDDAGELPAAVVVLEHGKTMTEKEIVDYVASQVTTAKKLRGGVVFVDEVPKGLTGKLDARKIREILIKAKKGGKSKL
Chain of Nuclear receptor subfamily 1 group I member 3 (Homo sapiens) (Q14994 whole entry, looked up): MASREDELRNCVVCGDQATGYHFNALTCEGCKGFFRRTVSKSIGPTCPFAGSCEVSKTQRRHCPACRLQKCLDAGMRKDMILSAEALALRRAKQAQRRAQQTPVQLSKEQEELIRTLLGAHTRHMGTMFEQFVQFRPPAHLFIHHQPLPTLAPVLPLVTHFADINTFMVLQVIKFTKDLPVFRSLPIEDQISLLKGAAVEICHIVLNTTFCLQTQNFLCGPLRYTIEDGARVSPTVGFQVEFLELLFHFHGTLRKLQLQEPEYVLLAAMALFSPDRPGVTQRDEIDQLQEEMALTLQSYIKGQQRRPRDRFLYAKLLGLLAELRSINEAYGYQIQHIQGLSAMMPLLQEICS
Chain of Thyrotropin receptor (Homo sapiens) (P16473 whole entry, looked up): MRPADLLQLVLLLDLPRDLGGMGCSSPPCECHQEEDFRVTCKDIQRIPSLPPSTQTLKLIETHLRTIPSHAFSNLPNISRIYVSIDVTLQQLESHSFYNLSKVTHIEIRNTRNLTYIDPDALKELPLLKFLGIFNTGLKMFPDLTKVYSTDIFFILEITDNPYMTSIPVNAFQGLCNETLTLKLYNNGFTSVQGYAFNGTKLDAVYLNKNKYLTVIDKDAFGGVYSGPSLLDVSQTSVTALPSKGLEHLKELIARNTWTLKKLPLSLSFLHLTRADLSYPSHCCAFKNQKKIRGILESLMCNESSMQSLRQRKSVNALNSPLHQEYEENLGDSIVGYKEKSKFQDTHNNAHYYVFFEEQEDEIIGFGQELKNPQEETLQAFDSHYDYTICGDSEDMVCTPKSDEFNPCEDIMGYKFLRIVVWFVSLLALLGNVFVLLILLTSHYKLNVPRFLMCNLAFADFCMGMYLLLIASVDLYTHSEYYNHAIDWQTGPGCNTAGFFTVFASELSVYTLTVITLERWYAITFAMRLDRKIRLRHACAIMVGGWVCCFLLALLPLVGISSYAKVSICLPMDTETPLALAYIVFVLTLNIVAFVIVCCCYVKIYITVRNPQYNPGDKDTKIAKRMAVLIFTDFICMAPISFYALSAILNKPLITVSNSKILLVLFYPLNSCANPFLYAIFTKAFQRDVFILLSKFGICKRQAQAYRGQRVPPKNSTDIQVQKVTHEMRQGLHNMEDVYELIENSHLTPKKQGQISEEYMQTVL

Turning to `Nc1nccs1`, the Potency entry in [1], in [2], in assay [3], in assay [4], in assay [5] and in [6] was “inactive” throughout. Besides, the Potency entry in [7], in assay [9], in assay [10], in assay [11], in assay [12] and in [13] was “inactive” throughout. The call in assay [8] was inactive.

For `O=C1OCCN1/N=C/c1ccc([N+](=O)[O-])o1`, the Potency result in assay [1], in assay [2], in assay [3], in [14], in [15] and in assay [16] was “inactive” in each case. In addition, the Potency entry in [6], in assay [9], in assay [11], in [12] and in assay [13] was “inactive” in each case. In addition, the result in [8] was inactive.

As for `Fc1ccccc1[C@@H](F)COC1CCC(Nc2ncnc3[nH]ncc23)CC1` (some centres not stated), the figures for the Potency in assay [1], in [9] and in assay [11] were 30.6 µM (active), 101 µM (active) and 21.9 µM (active), respectively. For the same compound, the Potency entry in assay [2], in [14], in assay [15], in [16], in [7] and in assay [13] was “inactive” in each case. In assay [8], the compound was classed as inactive.

Consider `CCC(C(=O)OCCOCCN(CC)CC)c1ccccc1` (configuration not stated), for which the Potency entry in assay [1], in assay [2], in assay [3], in assay [4], in [5] and in assay [7] was “inactive” each time. Moreover, the Potency entry in assay [9], in assay [11], in assay [12] and in [13] was “inactive” each time. For the same compound, in [8], the call was inactive.

Regarding `CC(COc1ccc(C(C)(C)C)cc1)OS(=O)OCCCl` (configuration not stated), the Potency in assay [1] was 0.488 µM (active); in assay [4], 0.274 µM (active); in assay [14] it was 1.73 µM (active); in assay [5] it was 0.614 µM (active); in [17] it was 1.23 µM (active); in assay [6] it was 1.75 µM (active). For the same compound, the Potency in assay [19] was 0.614 µM (active). The Potency entry in assay [2], in [15], in [18], in assay [16], in assay [9] and in assay [10] was “inactive” throughout. Moreover, in assay [13], the Potency result was “inactive”. Also, the outcome in assay [8] was inactive. In assay [20], the activity change, positive = activation is -72.8%.

For the compound `CC(CCO)CCc1ccccc1` (configuration not stated), the Potency entry in assay [1], in assay [2], in assay [3], in assay [4], in [7] and in [9] was “inactive” each time. In addition, the Potency entry in [11], in [12] and in [13] was “inactive” each time. Further, the call in assay [8] was inactive.

`OCC1CC=CCC1` (configuration not stated): the Potency entry in assay [1], in assay [3], in assay [4], in assay [14], in assay [15] and in assay [5] was “inactive” each time. For the same compound, the Potency entry in assay [16], in assay [6], in assay [9], in [10], in [11] and in [12] was “inactive” in each case. Besides, in [13], the Potency entry is “inactive”. In addition, the result in assay [8] was inactive.

On to `CC(C)(O)c1ccccc1CC[C@@H](SCC1(CC(=O)O)CC1)c1cccc(/C=C/c2ccc3ccc(Cl)cc3n2)c1`, for which the Potency entry in assay [1], in [2], in assay [3], in assay [4], in assay [17] and in assay [18] was “inactive” each time. Also, the Potency entry in assay [16], in [6], in assay [7], in assay [9], in assay [19] and in assay [10] was “inactive” throughout. Besides, the Potency entry in assay [11], in assay [12] and in assay [13] was “inactive” in each case. Also, in assay [8], the result was inactive. The activity change, positive = activation in assay [20] was 1.93% [at 42.5 µM].

With `CNCCCC1c2ccccc2C=Cc2ccccc21`, the figures for the Potency in assay [1] and in [10] were 29.8 µM (active) and 21.3 µM (active), respectively. In addition, the Potency entry in [2], in assay [17], in assay [16], in assay [7], in [9] and in assay [12] was “inactive” each time. For the same compound, the activity change, positive = activation in assay [20] was -23.5% [at 42.5 µM].
